# Assay results from the supplement of paper PMC12282887.
# ± gives the standard deviation of the averaged measurements.
# Experiments:
# Assay in all cases: promoter activity interaction Z-score (Lux/OD deviation from empty-vector control); higher = stronger promoter induction by the compound
# [1] = test system: E. coli BW25113 acrABp lux reporter
# Procedure, shortened: (§1)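 Low-copy luxCDABE promoter reporters were carried by E. coli BW25113, either wild type or lacking one of three genes, grown in 40 µl LB Lennox in 384-well plates at 37°C. Each compound was run at four 1:2 dilutions in biological duplicates, with OD600 and luminescence read every 30 min for 12 h. Integration used 0–8 h for wild type and 1–9 h for deletion strains, and wells under 10% of the median growth value were removed. Luminescence normalised to growth was fitted against a control, and the Z-transformed residual is the score.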
# [2] = test system: E. coli BW25113 micFp lux reporter
# Procedure, shortened: as §1
# [3] = test system: E. coli BW25113 ompFp lux reporter
# Procedure, shortened: as §1
# [4] = test system: E. coli BW25113 robp lux reporter
# Procedure, shortened: as §1
# [5] = test system: E. coli BW25113 soxSp lux reporter
# Procedure, shortened: as §1
# [6] = test system: E. coli BW25113 tolCp lux reporter
# Procedure, shortened: as §1
# [7] = 35.6 µg/ml, genetic background: wild type
# [8] = 35.6 µg/ml, genetic background: ΔmarA
# [9] = 35.6 µg/ml, genetic background: Δrob
# [10] = 35.6 µg/ml, genetic background: ΔsoxS
# [11] = 71.1 µg/ml, genetic background: wild type
# [12] = 71.1 µg/ml, genetic background: ΔmarA
# [13] = 71.1 µg/ml, genetic background: Δrob
# [14] = 71.1 µg/ml, genetic background: ΔsoxS
# [15] = 142.3 µg/ml, genetic background: wild type
# [16] = 142.3 µg/ml, genetic background: ΔmarA
# [17] = 142.3 µg/ml, genetic background: Δrob
# [18] = 142.3 µg/ml, genetic background: ΔsoxS
# [19] = 284.5 µg/ml, genetic background: wild type
# [20] = 284.5 µg/ml, genetic background: ΔmarA
# [21] = 284.5 µg/ml, genetic background: Δrob
# [22] = 284.5 µg/ml, genetic background: ΔsoxS
compound,measurement,setting,value
CC[C@H](C)[C@H](N)C1=N[C@H](C(=O)N[C@@H](CC(C)C)C(=O)N[C@H](CCC(=O)O)C(=O)N[C@H](C(=O)N[C@H]2CCCCNC(=O)[C@H](CC(N)=O)NC(=O)[C@@H](CC(=O)O)NC(=O)[C@H](Cc3cnc[nH]3)NC(=O)[C@@H](Cc3ccccc3)NC(=O)[C@H]([C@@H](C)CC)NC(=O)[C@@H](CCCN)NC2=O)[C@@H](C)CC)CS1 [Bacitracin],promoter activity interaction Z-score,[1]; [7],0.238 ± 0.011
same,promoter activity interaction Z-score,[1]; [8],0.0967 ± 0.69
same,promoter activity interaction Z-score,[1]; [9],0.103 ± 0.11
same,promoter activity interaction Z-score,[1]; [10],-0.486 ± 0.28
same,promoter activity interaction Z-score,[1]; [11],-0.189 ± 0.25
same,promoter activity interaction Z-score,[1]; [12],-0.152 ± 0.45
same,promoter activity interaction Z-score,[1]; [13],-0.3 ± 0.21
same,promoter activity interaction Z-score,[1]; [14],-0.354 ± 0.56
same,promoter activity interaction Z-score,[1]; [15],-0.563 ± 0.27
same,promoter activity interaction Z-score,[1]; [16],0.111 ± 0.27
same,promoter activity interaction Z-score,[1]; [17],-0.64 ± 0.089
same,promoter activity interaction Z-score,[1]; [18],-0.484 ± 0.29
same,promoter activity interaction Z-score,[1]; [19],-0.416 ± 0.21
same,promoter activity interaction Z-score,[1]; [20],-0.491 ± 0.073
same,promoter activity interaction Z-score,[1]; [21],-0.296 ± 0.36
same,promoter activity interaction Z-score,[1]; [22],0.474 ± 0.51
same,promoter activity interaction Z-score,[2]; [7],-0.0989 ± 0.035
same,promoter activity interaction Z-score,[2]; [8],-0.0164 ± 0.05
same,promoter activity interaction Z-score,[2]; [9],0.0475 ± 0.15
same,promoter activity interaction Z-score,[2]; [10],-0.478 ± 0.18
same,promoter activity interaction Z-score,[2]; [11],-0.268 ± 0.032
same,promoter activity interaction Z-score,[2]; [12],-0.0396 ± 0.049
same,promoter activity interaction Z-score,[2]; [13],-0.239 ± 0.028
same,promoter activity interaction Z-score,[2]; [14],-0.278 ± 0.083
same,promoter activity interaction Z-score,[2]; [15],-0.506 ± 0.083
same,promoter activity interaction Z-score,[2]; [16],-0.139 ± 0.089
same,promoter activity interaction Z-score,[2]; [17],-0.177 ± 0.087
same,promoter activity interaction Z-score,[2]; [18],-0.0874 ± 0.23
same,promoter activity interaction Z-score,[2]; [19],0.124 ± 0.091
same,promoter activity interaction Z-score,[2]; [20],-0.167 ± 0.014
same,promoter activity interaction Z-score,[2]; [21],-0.188 ± 0.095
same,promoter activity interaction Z-score,[2]; [22],0.2 ± 0.17
same,promoter activity interaction Z-score,[3]; [7],0.637 ± 0.23
same,promoter activity interaction Z-score,[3]; [8],0.358 ± 0.11
same,promoter activity interaction Z-score,[3]; [9],0.253 ± 0.87
same,promoter activity interaction Z-score,[3]; [10],-0.738 ± 0.32
same,promoter activity interaction Z-score,[3]; [11],0.389 ± 0.42
same,promoter activity interaction Z-score,[3]; [12],0.103 ± 0.39
same,promoter activity interaction Z-score,[3]; [13],-0.153 ± 0.32
same,promoter activity interaction Z-score,[3]; [14],-0.256 ± 0.011
same,promoter activity interaction Z-score,[3]; [15],-0.463 ± 0.37
same,promoter activity interaction Z-score,[3]; [16],0.405 ± 1.2
same,promoter activity interaction Z-score,[3]; [17],-0.823 ± 0.087
same,promoter activity interaction Z-score,[3]; [18],0.0137 ± 0.45
same,promoter activity interaction Z-score,[3]; [19],1.52
same,promoter activity interaction Z-score,[3]; [20],0.962 ± 0.71
same,promoter activity interaction Z-score,[3]; [21],1.05 ± 1.1
same,promoter activity interaction Z-score,[3]; [22],1.9 ± 0.51
same,promoter activity interaction Z-score,[4]; [7],0.859 ± 0.14
same,promoter activity interaction Z-score,[4]; [8],-0.334 ± 0.088
same,promoter activity interaction Z-score,[4]; [9],0.568 ± 0.89
same,promoter activity interaction Z-score,[4]; [10],0.00456 ± 0.7
same,promoter activity interaction Z-score,[4]; [11],0.186 ± 0.99
same,promoter activity interaction Z-score,[4]; [12],0.452 ± 0.16
same,promoter activity interaction Z-score,[4]; [13],0.266 ± 0.06
same,promoter activity interaction Z-score,[4]; [14],-0.45 ± 0.04
same,promoter activity interaction Z-score,[4]; [15],-0.429 ± 0.72
same,promoter activity interaction Z-score,[4]; [16],0.326 ± 0.28
same,promoter activity interaction Z-score,[4]; [17],-0.561 ± 0.13
same,promoter activity interaction Z-score,[4]; [18],-0.919 ± 0.74
same,promoter activity interaction Z-score,[4]; [19],-0.714 ± 0.18
same,promoter activity interaction Z-score,[4]; [20],-0.548 ± 0.32
same,promoter activity interaction Z-score,[4]; [21],-0.858 ± 1
same,promoter activity interaction Z-score,[4]; [22],-0.93 ± 0.068
same,promoter activity interaction Z-score,[5]; [7],0.0222 ± 0.019
same,promoter activity interaction Z-score,[5]; [8],-0.0752 ± 0.056
same,promoter activity interaction Z-score,[5]; [9],0.145 ± 0.063
same,promoter activity interaction Z-score,[5]; [10],-0.325 ± 0.089
same,promoter activity interaction Z-score,[5]; [11],-0.173 ± 0.011
same,promoter activity interaction Z-score,[5]; [12],-0.209 ± 0.049
same,promoter activity interaction Z-score,[5]; [13],-0.232 ± 0.096
same,promoter activity interaction Z-score,[5]; [14],-0.288 ± 0.14
same,promoter activity interaction Z-score,[5]; [15],-0.325 ± 0.11
same,promoter activity interaction Z-score,[5]; [16],-0.318 ± 0.0051
same,promoter activity interaction Z-score,[5]; [17],-0.254 ± 0.028
same,promoter activity interaction Z-score,[5]; [18],-0.236 ± 0.42
same,promoter activity interaction Z-score,[5]; [19],-0.265 ± 0.017
same,promoter activity interaction Z-score,[5]; [20],-0.188 ± 0.075
same,promoter activity interaction Z-score,[5]; [21],-0.556 ± 0.091
same,promoter activity interaction Z-score,[5]; [22],0.196
same,promoter activity interaction Z-score,[6]; [7],0.175 ± 0.14
same,promoter activity interaction Z-score,[6]; [8],0.3 ± 0.76
same,promoter activity interaction Z-score,[6]; [9],-0.634 ± 0.13
same,promoter activity interaction Z-score,[6]; [10],-0.127 ± 0.13
same,promoter activity interaction Z-score,[6]; [11],-0.904 ± 0.76
same,promoter activity interaction Z-score,[6]; [12],-0.251 ± 0.39
same,promoter activity interaction Z-score,[6]; [13],-0.77 ± 0.38
same,promoter activity interaction Z-score,[6]; [14],-0.771 ± 0.63
same,promoter activity interaction Z-score,[6]; [15],-1.08 ± 0.47
same,promoter activity interaction Z-score,[6]; [16],-0.183 ± 0.34
same,promoter activity interaction Z-score,[6]; [17],-0.421 ± 0.15
same,promoter activity interaction Z-score,[6]; [18],-0.321 ± 0.69
same,promoter activity interaction Z-score,[6]; [19],-0.273 ± 0.36
same,promoter activity interaction Z-score,[6]; [20],-0.299 ± 0.51
same,promoter activity interaction Z-score,[6]; [21],-1.24 ± 0.052
same,promoter activity interaction Z-score,[6]; [22],-0.245 ± 0.87
